What all share (test): qHTS profiling for inhibitors of Plasmodium falciparum proliferation (AID 504749); note: nearly all actives have a fitted effect of over 60% in size
Details in all cases: P. falciparum in erythrocytes, SYBR Green DNA, 72 h; series mostly up to 28.7 µM

The subject of one assay is CP269. The procedure, abridged:
(§1)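 Quantitative HTS: compounds pinned into medium, infected erythrocytes added (0.3% parasitemia, 2.5% hematocrit), 72 h culture at 37 C under 5% CO2. Saponin/Triton lysis with SYBR Green I, overnight RT, then fluorescence read.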

The next assay deals with CP286. The procedure, abridged:
as §1

A further assay deals with CP291. The procedure, abridged:
as §1

A further assay concerns CP297. The method, boiled down: as §1
The subject of the next assay is CP305. The procedure, abridged: as §1
The test system of another assay is CP315. The method, boiled down:
as §1

The test system of a further assay is CP325. The method, boiled down:
as §1

A further assay concerns CP329. The procedure, abridged: as §1
In a further assay the test system is DFO2036. The method, boiled down:
as §1

Another assay concerns DIV14. The procedure, abridged:
as §1

The test system of another assay is DIV30. The procedure, abridged: as §1
The next assay relates to FAB9. The method, boiled down:
as §1

For a further assay, the system named is GB4. The procedure, abridged:
as §1

The next assay concerns HB3. The method, boiled down:
as §1

The test system of another assay is JCK. The method, boiled down:
as §1

Another assay relates to CP335. The procedure, abridged: as §1
The next assay has as its system Dd2. The method, boiled down:
as §1

For a further assay, the system named is ECU. The method, boiled down: as §1
The next assay concerns ICS. The method, boiled down:
as §1

In the next assay the test system is DIV17. The method, boiled down:
as §1

Records with an inconclusive call do not appear. Active and inactive are the calls of the source. Calls come from the whole dose curve; as a rule, active = well fitted inhibition curve with a large enough effect; inconclusive = small, poorly fitted or top-dose-only effect; inactive = flat fitted curve, though single readings scatter.
Potency is the fitted concentration of half-maximal effect.

For `C#CCOC(C(=O)OCCN(C)C)(c1ccccc1)c1ccccc1`, the Potency entry with CP269, in the assay on CP286, with CP291, in the assay with CP297, in the assay with CP305 and with CP315 was “inactive” throughout. In addition, the Potency entry in the assay on CP325, in the assay with CP329, with DFO2036, in the assay with DIV14, in the assay on DIV30 and in the assay on FAB9 was “inactive” in each case. Besides, the Potency entry in the assay on GB4, in the assay with HB3 and with JCK was “inactive” in each case.

In the case of `CC(C)(C)CC(C)(C)c1ccc(O)cc1`, the Potency entry in the assay on CP269, with CP286, in the assay on CP291, in the assay on CP297, in the assay on CP305 and in the assay with CP315 was “inactive” each time. Further, the Potency result in the assay on CP325, with CP329, in the assay with CP335, in the assay on DFO2036, with DIV30 and in the assay on FAB9 was “inactive” throughout. Further, the Potency entry with JCK is “inactive”.

On to `N#CC(C#N)=Cc1ccc(O)c(O)c1`, for which the Potency result with CP269, in the assay on CP286, with CP291, in the assay on CP305, in the assay on CP315 and in the assay on CP325 was “inactive” each time. The Potency result in the assay on CP329, in the assay with DFO2036, in the assay with DIV14, with DIV30, with Dd2 and with ECU was “inactive” throughout. In addition, the Potency result in the assay on FAB9, with HB3, with ICS and in the assay on JCK was “inactive” throughout.

In the case of `N[C@@H](Cc1ccc(N(CCCl)CCCl)cc1)C(=O)O`, the Potency entry in the assay on CP291, in the assay with CP297, in the assay with CP305, in the assay with CP315, in the assay on CP325 and in the assay with CP329 was “inactive” in each case. Besides, the Potency entry in the assay with DIV30, with FAB9 and with JCK was “inactive” in each case. For the same molecule, the Potency in the assay with DIV14 is 10.7 µM (active); in the assay on DIV17 it was 15.1 µM (active); in the assay on Dd2 it was 12.6 µM (active); in the assay on GB4, 15.1 µM (active).

Regarding `c1ccc2c(c1)Nc1ccccc1S2`, the Potency in the assay with CP335 is 8.49 µM (active); with DIV14, 6.75 µM (active); in the assay on DIV17, 7.57 µM (active); with GB4, 3.79 µM (active); with ICS, 12.6 µM (active). For the same molecule, the Potency result in the assay on Dd2, in the assay on FAB9 and in the assay on JCK was “inactive” in each case.

In the case of `c1ccc(C2CC2)c(OCC2=NCCN2)c1`, the Potency entry in the assay on CP269, in the assay on CP286, in the assay on CP291, in the assay on CP297, with CP305 and in the assay with CP315 was “inactive” in each case. For the same molecule, the Potency entry in the assay with CP325, with CP329, with CP335, in the assay with DFO2036, in the assay on DIV30 and with ECU was “inactive” in each case. Moreover, the Potency entry in the assay on FAB9, in the assay on HB3, with ICS and in the assay on JCK was “inactive” in each case.

On to `c1ccc2c(c1)OCC(C1=NCCN1)O2` (centres undefined), for which the Potency result in the assay on CP269, in the assay on CP286, in the assay with CP291, in the assay on CP297, with CP305 and in the assay on CP315 was “inactive” throughout. Also, the Potency entry with CP325, in the assay on CP329, in the assay on DFO2036, in the assay with DIV30, with Dd2 and in the assay with ECU was “inactive” in each case. In addition, the Potency result with FAB9, with HB3 and with JCK was “inactive” throughout.

In the case of `O=c1[nH]c2ccccc2n1CCCN1CCC(n2c(=O)[nH]c3cc(Cl)ccc32)CC1`, the Potency in the assay with CP286 is 11.2 µM (active); with CP297, 8.49 µM (active); with CP335 it was 10.7 µM (active); in the assay with DIV14, 5.36 µM (active); in the assay on DIV17, 8.49 µM (active); in the assay with DIV30, 7.57 µM (active). The values for the Potency in the assay with ECU, in the assay with HB3 and with ICS were 7.94 µM (active), 10 µM (active) and 2.24 µM (active), respectively. In addition, the Potency result in the assay on CP325, in the assay on DFO2036 and with FAB9 was “inactive” throughout.

For `CCC1(C2=NCCN2)Cc2ccccc2O1` (centres undefined), the Potency is 9.53 µM (active) in the assay with CP297, 8.49 µM (active) in the assay on CP335, 10 µM (active) with Dd2 and 8.49 µM (active) in the assay with GB4. Further, the Potency result with ECU, in the assay on FAB9, in the assay with HB3, in the assay on ICS and in the assay with JCK was “inactive” throughout.

`Oc1cc(Cl)ccc1Oc1ccc(Cl)cc1Cl`: the Potency in the assay on CP269 was 12 µM (active); in the assay with CP286, 12.6 µM (active); in the assay on CP297 it was 15.1 µM (active); with DFO2036 it was 10 µM (active); in the assay with DIV14, 3.01 µM (active); with DIV17, 6.01 µM (active). Moreover, the Potency with DIV30 was 6.75 µM (active); in the assay on Dd2, 11.2 µM (active); with ECU it was 6.31 µM (active); in the assay with FAB9 it was 11.2 µM (active); with GB4, 4.78 µM (active); in the assay on HB3, 8.91 µM (active). Besides, the Potency in the assay on ICS is 1.58 µM (active); with JCK, 11.2 µM (active). Besides, the Potency entry in the assay on CP305 is “inactive”.

For `CC(C)(C)NCC(O)c1cc(Cl)c(N)c(Cl)c1` (centres undefined), the Potency result with CP286, with CP315, in the assay with CP325, in the assay with CP329, with DFO2036 and with FAB9 was “inactive” each time. Also, the Potency entry with HB3 is “inactive”. Further, the Potency was 12 µM (active) with DIV14; 8.49 µM (active) in the assay on DIV17; 12.6 µM (active) in the assay on Dd2; 7.57 µM (active) in the assay with GB4; 11.2 µM (active) with ICS.

The values are drawn from PubChem BioAssay (NCATS).
